Hits are enriched below; roughly 2.6% of the tested compounds scored in any of these assays.
c-Myc SMM = binders of human c-Myc | P01106 | small molecule microarray, His-c-Myc binding, anti-His fluorescence | calls only | 1.5% of 17,000 active;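 active = spot fluorescence over background with P-value below 7% in all four replicate spots, showing protein binding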
NFkB binder = binders of human NF-kappa-B p105 | P19838 | 1.3% of 17,000 active | AID 624139 | Small molecule microarray, anti-His fluorescence binding | calls only;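 active = spot fluorescence over background significantly raised, with a chance value under 7% in all four replicate spots of the compound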;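 also: probe protein is his-tagged human p50 processed subunit at 1 µg/ml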
Target sequence (P19838 1-433 limits assumed): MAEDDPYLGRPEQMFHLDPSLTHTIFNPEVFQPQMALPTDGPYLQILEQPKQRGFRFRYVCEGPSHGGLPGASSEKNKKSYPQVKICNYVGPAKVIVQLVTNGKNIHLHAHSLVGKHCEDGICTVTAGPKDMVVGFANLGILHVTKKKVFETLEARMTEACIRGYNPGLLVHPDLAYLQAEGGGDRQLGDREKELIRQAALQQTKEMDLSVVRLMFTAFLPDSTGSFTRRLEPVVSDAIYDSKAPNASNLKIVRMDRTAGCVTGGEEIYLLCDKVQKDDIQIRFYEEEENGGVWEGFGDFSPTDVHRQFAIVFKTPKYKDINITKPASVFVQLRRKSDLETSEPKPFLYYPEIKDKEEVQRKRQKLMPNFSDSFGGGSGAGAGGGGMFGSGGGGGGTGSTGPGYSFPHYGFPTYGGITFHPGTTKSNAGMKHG
STAT3 binder = binds human STAT3 on microarray. 0.2% of 17,000 active. calls only. AID 624138. Small molecule microarray, His-STAT3 binding, anti-His fluorescence;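 active = compounds whose four printed spots each show fluorescence over background unusually high for their array block, chance value under 7%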
p53 mut binder = binds human mutant p53 on microarray | AID 624136 | small molecule microarray binding, anti-GST fluorescence | 0.4% of 17,000 active | calls only;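 active = compounds whose four printed spots each glow above background more than chance allows, each with a p-value under 7%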
mut p53 react = re-activators of the mutant p53 pathway; SW480 PUMA-promoter luciferase, p53 mutant reactivation; activation, % at 9.98 µM; 1.5% of 28,000 active; in the data active = activation above about 52%
Numbers stand for hits; . = inactive; / = not tested or not shown; + = active, no number.

SMILES	c-Myc SMM	NFkB binder	STAT3 binder	p53 mut binder	mut p53 react
COc1cccc(NC(=O)/C=C/c2ccc(Cl)cc2)c1	.	.	.	.	93.6
CC(C)CC(NC(=O)OCC1c2ccccc2-c2ccccc21)C(=O)O (centres undefined)	.	.	.	.	64
CCCN(C)C[C@H]1OCCCC[C@@H](C)Oc2ccc(NS(=O)(=O)c3ccc(OC)cc3)cc2C(=O)N([C@H](C)CO)C[C@H]1C	.	.	.	+	.
CCc1cccc(OCC(=O)Nc2cccc(-c3nnc(-c4ccccc4)o3)c2)c1	/	/	/	/	98
C[C@H]1CCCCO[C@@H](CN(C)C(=O)C2CCCCC2)[C@@H](C)CN([C@@H](C)CO)C(=O)c2cc(NS(=O)(=O)c3ccccc3)ccc2O1	.	.	.	.	.
O=C(COc1ccccc1)Nc1cccc(-c2nc3c(ccc4ccccc43)o2)c1	.	.	.	.	.
Cc1cc(C)c(NC(=O)CSc2nc3ccc(NC(=O)c4ccccc4C)cc3s2)c(C)c1	/	/	/	/	.
Cc1sc(NC(=S)NC(=O)Cc2cccc3ccccc23)c(C(N)=O)c1C	.	.	.	.	.
Cc1cccc(-c2nc3cc(NC(=O)COc4ccccc4)ccc3o2)c1	/	/	/	/	.
CC(C)(C)C1CCc2c(sc(NC(=O)CSc3n[nH]c(-c4ccncc4)n3)c2C#N)C1 (centres undefined)	/	/	/	/	.
O=C(NCc1ccccn1)Nc1ccccc1Cl	/	/	/	/	143
OC(c1ccccc1)c1nc2ccccc2n1CCOc1ccccc1 (centres undefined)	/	/	/	/	.
C[C@H](CO)N1C[C@H](C)[C@H](CN(C)Cc2ccccc2)OCCCC[C@H](C)Oc2ccc(NS(=O)(=O)c3ccccc3)cc2C1=O	.	.	.	+	.
CCc1ccc(OCC(=O)Nc2ccc(-c3nc4ccccc4o3)c(O)c2)cc1	/	/	/	/	59
Cc1ccc2nc(-c3ccc(NC(=O)CS(=O)(=O)Cc4ccccc4)cc3)sc2c1	/	/	/	/	75
CC(=O)Nc1ccc(NC(=O)CN(c2ccc(F)cc2)S(C)(=O)=O)cc1	/	/	/	/	.
CCOc1ccc(NC(=O)c2c(NC(=O)c3ccco3)sc3c2CCCCC3)cc1	/	/	/	/	.
COC(=O)CN(c1ccc(C)c(C)c1)S(=O)(=O)c1ccccc1	/	/	/	/	.
C[C@H](CO)N1C[C@H](C)[C@@H](CN(C)CC2CCCCC2)Oc2ccc(NC(=O)Nc3ccc4c(c3)OCO4)cc2C1=O	+	+	.	+	.
COc1ccc(-c2nc3cc(C(C)C)ccc3o2)cc1NC(=O)COc1ccc(C)cc1	/	/	/	/	63.7
CC1(C)C[C@H]2C3=CCC4[C@@]5(C)CC[C@H](O[C@@H]6O[C@H](CO)[C@@H](O)[C@H](O)[C@H]6O)C(C)(C)C5CC[C@@]4(C)[C@]3(C)CC[C@@]2(C(=O)O[C@@H]2O[C@H](CO)[C@@H](O)[C@H](O)[C@H]2O)CC1O (some centres undefined)	.	.	.	.	.
COc1cc2c(cc1NC(=O)CSc1nnc(N)s1)oc1ccccc12	.	.	.	.	117
C#C[C@]1(O)CC[C@H]2[C@@H]3CCC4=Cc5oncc5C[C@]4(C)[C@H]3CC[C@@]21C	+	.	.	/	/
CCOC(=O)C1CCCCN1Cc1cc(OC)ccc1OC (centres undefined)	+	+	.	.	.
COc1ccc2c(c1)cc(C)c1nnc(SCC(=O)Nc3cccc(C(C)=O)c3)n12	.	.	.	.	.
SMILES	c-Myc SMM	NFkB binder	STAT3 binder	p53 mut binder	mut p53 react
Cc1cc(O)cc(Oc2cc(C)cc(O)c2O)c1	.	.	.	.	.
COc1ccc2oc(-c3cccc(NC(=O)COc4ccc(Cl)cc4)c3)nc2c1	/	/	/	/	91
CC(C)=CCC[C@](C)(O[C@@H]1O[C@H](CO[C@@H]2O[C@@H](CO)[C@H](O)[C@H]2O)[C@@H](O)[C@H](O)[C@H]1O)[C@H]1CC[C@]2(C)C1[C@H](O)CC1[C@@]3(C)CC[C@H](O[C@@H]4O[C@H](CO)[C@@H](O)[C@H](O)[C@H]4O[C@@H]4O[C@H](CO)[C@@H](O)[C@H](O)[C@H]4O)C(C)(C)C3CC[C@]12C (some centres undefined)	+	+	.	.	.
O=C(COc1cc(Cl)c(Cl)cc1Cl)NCc1ccco1	.	.	.	.	56
Cc1nc([N+](=O)[O-])c(Sc2nc3ccccc3[nH]2)n1Cc1ccccc1	.	.	.	.	65.6
COC(=O)C1=CO[C@@H](O[C@@H]2O[C@H](CO)[C@@H](O)[C@H](O)[C@H]2O)[C@@H]2[C@@H](CO)C=C[C@H]12	.	.	.	.	.
C[C@@H]1CN([C@@H](C)CO)C(=O)c2cc(NC(=O)NC3CCCCC3)ccc2O[C@H]1CN(C)C(=O)NC1CCCCC1	+	.	.	.	.
C[C@@H]1CN([C@H](C)CO)C(=O)c2cccc(NC(=O)Nc3ccc(C(F)(F)F)cc3)c2O[C@H]1CN(C)CC1CC1	.	.	+	.	.
CS(=O)(=O)N(CC(=O)O)c1ccc(Cl)cc1	/	/	/	/	.
Cc1ccc(Cl)cc1N(CC(=O)O)S(C)(=O)=O	+	+	.	.	.
Cc1cc(Oc2ccccc2)nc(SCC(=O)Nc2ccc(Cl)cc2Cl)n1	/	/	/	/	.
COc1ccc(-c2nc3ccccc3o2)cc1NC(=O)COc1ccc(C(C)C)cc1	.	.	.	.	.
CN1C(=O)c2ccc(C(=O)Nc3ccc(OCC(=O)O)cc3)cc2C1=O	/	/	/	/	.
O=C(CSc1ncccn1)Nc1ccc(Cl)cc1Cl	.	.	.	.	133.5
C[C@@H]1CCCCO[C@H](CN(C)C(=O)Nc2ccccc2)[C@H](C)CN([C@@H](C)CO)C(=O)c2cc(NC(=O)Nc3ccccc3)ccc2O1	.	.	.	.	.
Cc1cc(C)c(C)c(S(=O)(=O)NCC(=O)Nc2ccc3c(c2)OCCO3)c1C	/	/	/	/	.
COc1ccc(-c2noc(CC(=O)O)c2-c2ccc(OC)cc2)cc1	+	.	.	.	.
CCCN(C)C[C@H]1OCCCC[C@@H](C)Oc2ccc(NS(=O)(=O)c3ccc(OC)cc3)cc2C(=O)N([C@H](C)CO)C[C@@H]1C	.	.	.	.	.
COc1ccc(Cl)cc1NC(=O)CN(c1ccc(Cl)c(C(F)(F)F)c1)S(C)(=O)=O	/	/	/	/	.
C[C@@H]1CN([C@@H](C)CO)C(=O)c2cccc(NC(=O)Nc3ccc(C(F)(F)F)cc3)c2O[C@H]1CN(C)S(=O)(=O)c1cn(C)cn1	+	+	.	.	.
CC(=O)c1ccc(NC(=O)CSc2nc(C)cc(C)c2C#N)cc1	.	.	.	.	140.1
COc1ccc(-c2cc3ccccc3oc2=O)cc1NC(=O)COc1ccc(C(C)(C)C)cc1	/	/	/	/	.
CCOc1ccccc1CNCCN1CCOCC1	+	.	.	.	.
C[C@@H]1CCCCO[C@@H](CN(C)S(=O)(=O)c2ccccc2)[C@H](C)CN([C@H](C)CO)C(=O)c2cc(N(C)C)ccc2O1	.	.	.	.	.
C=CCSc1n[nH]c(-c2ccc(C(F)(F)F)cc2)n1	/	/	/	/	111
COc1ccc(Cl)cc1NC(=O)C12CCC(C)(c3nc4ccccc4nc31)C2(C)C (centres undefined)	/	/	/	/	.
COC(=O)c1ccccc1NC(=O)COc1ccc(C(C)(C)C)cc1Br	/	/	/	/	.
O=C(COc1ccc(I)cc1)Nc1cccc(-c2nnc(-c3ccco3)o2)c1	/	/	/	/	79
O=C(Nc1ccc(Cl)cc1Cl)NC(Cc1ccc(O)cc1)C(=O)O (centres undefined)	.	.	.	.	.
O=C1c2ccccc2C2CC(c3cc(Cl)ccc3Cl)=NN12 (centres undefined)	/	/	/	/	79
